Among the test systems are SR leukemia; RPMI-8226 leukemia; OVCAR-8 ovarian; OVCAR-5 ovarian; OVCAR-4 ovarian; SK-OV-3 ovarian; IGROV1 ovarian; OVCAR-3 ovarian; HS 578T breast; NCI/ADR-RES ovarian; T-47D breast; BT-549 breast; MDA-MB-435 melanoma; SW-620 colon; MCF7 breast; HCT-116 colon; KM12 colon; HCC-2998 colon.
What all share (assay): NCI-60 one-dose screen, 48 h (100 = growth as untreated, 0 = no growth, -100 = all killed)
Common to all, as to details: 10 µM unless noted

Compounds without any hit were thinned out: in the full panel of roughly 83,000, 20% have a hit.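 48-hour exposure, single concentration, 96-well plates; percent growth endpoint where 0 means no net growth. Active: below 10.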 Unmarked numbers belong to inactive results. Activity calls are given as the source filed them.

`CN1CCN(c2ccc(/C=N/Nc3nc4ccccc4c(=O)n3-c3ccccc3)cc2)CC1`: the growth was 93.4% in the test with SR leukemia; 101% in the test with RPMI-8226 leukemia; 102% in the test on OVCAR-8 ovarian; 107% in the test with OVCAR-5 ovarian; 97.2% in the test with OVCAR-4 ovarian; 109% in the test with SK-OV-3 ovarian. For the same compound, the growth with IGROV1 ovarian is 104%; in the test on OVCAR-3 ovarian, 104%; in the test with HS 578T breast, 92.5%; in the test with NCI/ADR-RES ovarian it was 101%; in the test with T-47D breast it was 92.6%; in the test on BT-549 breast it was 108%. The growth in the test with MDA-MB-435 melanoma is 104%; in the test on SW-620 colon, 99.6%; in the test with MCF7 breast, 93.3%; with HCT-116 colon it was 99%; in the test on KM12 colon, 99.8%.
As for `CCCCCc1ccc(S(=O)(=O)Nc2cccc(-c3csc(NC(=O)CN4CCN(C)CC4)n3)c2)cc1`, the growth in the test with SR leukemia was -4.74% (active); with RPMI-8226 leukemia it was 5.62% (active); in the test with OVCAR-8 ovarian, 95.9%; in the test with OVCAR-5 ovarian it was 105%; in the test on OVCAR-4 ovarian it was 81.4%; with SK-OV-3 ovarian it was 90.6%. The growth in the test with IGROV1 ovarian is 83.8%; in the test with OVCAR-3 ovarian, 75.3%; in the test on HS 578T breast, 82.1%; with NCI/ADR-RES ovarian it was 93.1%; with T-47D breast, 67.2%; in the test with BT-549 breast, 93.4%. The growth with MDA-MB-435 melanoma is 45.3%; in the test with SW-620 colon it was 46.5%; with MCF7 breast it was 26.2%; in the test on HCT-116 colon, 16.9%; in the test with HCC-2998 colon, 14.8%; in the test on KM12 colon it was 65.8%.
In the case of `Cc1[nH]c(C(=O)Nc2ccccc2OCc2cccc(C(=O)N3CCC[C@@H](N)C3)c2)c(Cl)c1Cl`, the growth was -46.2% (active) with SR leukemia; -38.5% (active) in the test with RPMI-8226 leukemia; -45.2% (active) in the test with OVCAR-8 ovarian; -87.3% (active) with OVCAR-5 ovarian; -77.4% (active) with OVCAR-4 ovarian; -59.3% (active) in the test on SK-OV-3 ovarian. The growth with IGROV1 ovarian was -73.5% (active); in the test on OVCAR-3 ovarian, -87.4% (active); in the test on HS 578T breast, -50.9% (active); in the test with NCI/ADR-RES ovarian it was -68.8% (active); in the test with T-47D breast it was -55.2% (active); in the test with BT-549 breast it was -89.4% (active). In addition, the growth with MDA-MB-435 melanoma is -96.6% (active); in the test with SW-620 colon, -75.9% (active); with MCF7 breast it was -77.5% (active); in the test on HCT-116 colon, -82.1% (active); with HCC-2998 colon, -92.5% (active); in the test on KM12 colon, -80% (active).
`COc1ccc2c(c1)Oc1nc(N)c(C#N)c(N)c1C2Sc1ccc(C)cc1` (stereo not given): the growth in the test on SR leukemia is 0.429% (active); with RPMI-8226 leukemia it was -19% (active); in the test with OVCAR-8 ovarian, 12.7%; in the test on OVCAR-5 ovarian, 15.9%; in the test with OVCAR-4 ovarian it was 15.1%; with SK-OV-3 ovarian, 86.4%. For the same compound, the growth was -76.5% (active) with IGROV1 ovarian; -77.1% (active) in the test with OVCAR-3 ovarian; 14.8% in the test on HS 578T breast; 5.39% (active) in the test with NCI/ADR-RES ovarian; -31.6% (active) in the test on T-47D breast; 68.4% with BT-549 breast. For the same compound, the growth in the test on MDA-MB-435 melanoma is -8.09% (active); with SW-620 colon it was -49.5% (active); in the test on MCF7 breast, -77.7% (active); in the test with HCT-116 colon it was -69.1% (active); with KM12 colon, 52.5%.
`O=C(NCCN1CCCC1)c1ccc(-c2nc3ccc4[nH]ncc4c3c3c2CCCC3)cc1`: the growth with SR leukemia was -24.4% (active); in the test with RPMI-8226 leukemia it was -15% (active); in the test on OVCAR-8 ovarian it was 10.9%; in the test with OVCAR-5 ovarian, 23.5%; with OVCAR-4 ovarian, 16%; in the test with SK-OV-3 ovarian, 0.026% (active). In addition, the growth in the test with IGROV1 ovarian is 1.22% (active); with OVCAR-3 ovarian, 1.47% (active); in the test on HS 578T breast it was -1.99% (active); in the test on NCI/ADR-RES ovarian, 93.2%; in the test on T-47D breast it was 23%; in the test with BT-549 breast, -33.4% (active). Moreover, the growth was 12.3% with MDA-MB-435 melanoma; 1.5% (active) in the test with SW-620 colon; -9.45% (active) in the test with MCF7 breast; 1.82% (active) with HCT-116 colon; 1.12% (active) in the test with KM12 colon.
On to `CCn1c(SCC(=O)Nc2cccc(C(=O)/C=C/c3ccc(Br)cc3)c2)nc2ccccc2c1=O`, for which the growth was 74.3% in the test with SR leukemia; 5.53% (active) in the test with RPMI-8226 leukemia; 96.4% in the test on OVCAR-8 ovarian; 95.8% in the test with OVCAR-5 ovarian; 93% in the test on OVCAR-4 ovarian; 106% with SK-OV-3 ovarian. Besides, the growth was 86.8% with IGROV1 ovarian; 90.7% with OVCAR-3 ovarian; 98.3% in the test with HS 578T breast; 89.6% in the test on NCI/ADR-RES ovarian; 90.7% with T-47D breast; 85.7% with BT-549 breast. Also, the growth in the test with MDA-MB-435 melanoma was 99.2%; in the test on SW-620 colon, 80.9%; with MCF7 breast, 21.5%; with HCT-116 colon, 28.4%; in the test on HCC-2998 colon, 95.3%; in the test on KM12 colon, 96.5%.
For `COc1cc(-c2nc(-c3ccccc3)[nH]c2-c2ccnc(NCCCNS(=O)(=O)c3cccc(F)c3)n2)ccc1Cl`, the growth in the test on SR leukemia is 32.2%; with RPMI-8226 leukemia it was 27.2%; in the test with OVCAR-8 ovarian it was 31.7%; with OVCAR-5 ovarian, 88.1%; in the test on OVCAR-4 ovarian, 56.3%; with SK-OV-3 ovarian, 76.8%. The growth in the test with IGROV1 ovarian was 40.6%; in the test on OVCAR-3 ovarian, 40.7%; in the test on HS 578T breast, 78%; in the test with NCI/ADR-RES ovarian, 31.9%; in the test on T-47D breast, 24.1%; in the test with BT-549 breast it was 71%. The growth in the test with MDA-MB-435 melanoma was 22.5%; in the test on SW-620 colon it was 71.3%; with MCF7 breast it was 35.3%; in the test on HCT-116 colon, 18.8%; in the test on KM12 colon it was 39.8%.
Turning to `COc1ccc2c(c1)c(CC(=O)[Se]CCC#N)c(C)n2C(=O)c1ccc(Cl)cc1`, the growth in the test with SR leukemia was 4.36% (active); in the test on RPMI-8226 leukemia, 50.9%; in the test on OVCAR-8 ovarian it was 6.32% (active); in the test with OVCAR-5 ovarian, 29%; in the test on OVCAR-4 ovarian it was 31.6%; with SK-OV-3 ovarian it was 22.3%. Further, the growth in the test on IGROV1 ovarian is -55.6% (active); in the test with OVCAR-3 ovarian, -30.7% (active); in the test on HS 578T breast, -14.2% (active); with NCI/ADR-RES ovarian, -1.67% (active); in the test with T-47D breast, 66.7%; in the test with BT-549 breast, -59.8% (active). Moreover, the growth in the test on MDA-MB-435 melanoma was -13.4% (active); in the test with SW-620 colon, 2.84% (active); with MCF7 breast it was 2.34% (active); in the test with HCT-116 colon, -16.9% (active); in the test on HCC-2998 colon, 75.6%; in the test with KM12 colon, 26.5%.

The values above are taken from PubChem BioAssay (NCI).
